Compounds with a hit are over-represented: about 1.2% of the library has one in this group of screens.
TrxR1 substrate – is turned over as a substrate by rat TrxR1. 0.01% of 390,000 active. Potency, µM (doses to about 114 µM). purified TrxR1 substrate turnover, NADPH consumption readout. AID 588456; note: nearly all actives have a fitted effect of over 50% in size
Target sequence (O89049 whole entry, looked up): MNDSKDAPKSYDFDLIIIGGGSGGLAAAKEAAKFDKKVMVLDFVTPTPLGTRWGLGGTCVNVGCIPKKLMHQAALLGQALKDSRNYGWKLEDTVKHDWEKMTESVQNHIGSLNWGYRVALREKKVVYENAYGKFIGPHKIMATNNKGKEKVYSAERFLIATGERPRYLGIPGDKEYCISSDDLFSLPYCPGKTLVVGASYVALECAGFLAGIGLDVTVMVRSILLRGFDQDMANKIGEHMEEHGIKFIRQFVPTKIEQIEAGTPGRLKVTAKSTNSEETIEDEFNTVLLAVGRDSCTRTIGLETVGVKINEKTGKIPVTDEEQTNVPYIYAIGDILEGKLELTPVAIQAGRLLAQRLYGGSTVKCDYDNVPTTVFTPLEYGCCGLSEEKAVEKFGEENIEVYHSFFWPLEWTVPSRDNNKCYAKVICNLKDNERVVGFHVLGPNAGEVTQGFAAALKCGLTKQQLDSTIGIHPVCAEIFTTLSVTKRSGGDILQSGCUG
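Rat TrxR1, dispensed at 90 nM, was prereduced with 400 uM NADPH (final) for 5 min at ~22 deg C, then incubated with compound 15 min before 400 uM selenite. A first-read NADPH fluorescence drop versus no-compound background flagged substrates.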
GALK inh – inhibitors of human galactokinase. P51570. Purified GALK, Kinase-Glo residual ATP luminescence. Potency, µM (titrated, usually from 57.5 µM), usual class: inhibitors. 0.007% of 270,000 active. AID 1868
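The enzyme phosphorylates galactose (100 uM) using ATP (35 uM); inhibition is detected as higher residual ATP, quantified by bioluminescence after 1 h reaction at room temperature, pH 8.0.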
PKM2 activator – activators of human pyruvate kinase M2. AID 1631. 0.34% of 260,000 active. P14618. purified PKM2, Kinase-Glo ATP luminescence, activation; response scale: 0% is enzyme alone, no compound. Potency, µM (titrated, usually from 57.5 µM), hits mostly activators; note: nearly all actives have a fitted effect of over 55% in size
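Purified hPK-M2 (>95% pure) converted ADP (0.1 mM final) to ATP with 0.5 mM PEP in 50 mM imidazole pH7.2, KCl, MgCl2, Tween 20, BSA; 1 h at room temperature. ATP detected by Kinase-Glo luminescence.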
PI4K2A inh – inhibitors of human PI4K2A; purified PI4K2A, ADP-Glo luminescence, 1 h; stronger effect = lower value; 0.13% of 420,000 active; AID 1346378; activity change, negative = inhibition, % at 76.9 µM; Q9BTU6; in the data active = activity change below about -50%; inconclusive = mostly about -30% to -49%
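PI4K2A activity was measured by ADP-Glo luminescence: enzyme (4 ug/mL stock) and phosphatidylinositol (1.2 mM stock) in Tris pH 7.5/MgCl2/EGTA/Triton X-100 buffer were reacted with ATP (300 microM stock) for one hour at ambient temperature.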
TrxR1 inh – rat TrxR1 inhibition. O89049. recombinant rTrxR1, NADPH fluorescence consumption, selenite substrate. Potency, µM (highest dose often 114 µM), actives largely listed as inhibitors. 1% of 390,000 active. AID 588453; note: nearly all actives have a fitted effect of over 65% in size
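Rat TrxR1 (90 nM in the dispensed reagent) was pre-reduced with 400 uM NADPH for 5 min at room temperature, then incubated with compound for 15 min. After 400 uM selenite was added, NADPH fluorescence (Ex 340/Em 450 nm) was followed for 8 min.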
A number is an active result; . = inactive; ? = inconclusive; / = no result shown; [ ] = another dose, or the depositor's remark. Unless noted, calls come from the whole dose curve; as a rule, active = well fitted curve in the direction sought with a large enough effect; inconclusive = small, poorly fitted or top-dose-only effect, or another doubt; inactive = no such curve, though single readings can be large; an effect the other way counts as inactive or inconclusive.

SMILES	TrxR1 substrate	GALK inh	PKM2 activator	PI4K2A inh	TrxR1 inh
Cn1c(=O)cc(OCCCC(=O)Nc2cc(-c3cn[nH]c3)ccn2)c2ccccc21	/	/	/	.	/
O=C(Nc1nc2n(n1)C(c1ccccc1)C=C(c1ccccc1)N2)c1ccccc1 (stereo unspecified)	.	/	/	.	56µM
CNc1nc(N)c([N+](=O)[O-])c(Nc2ccccc2)n1	/	/	/	.	/
COc1ccc(C2=Nn3c(nnc3-c3ccccc3Cl)SC2)cc1OC1CCOC1 (stereo unspecified)	.	/	/	.	.
COC(=O)C[C@H]1CC[C@@H]2[C@H](COc3ccc(NC(=O)c4cccc(Cl)c4)cc3C(=O)N2C)O1	/	/	/	.	/
CC(C)c1nnc(NC(=O)c2nc(S(=O)(=O)Cc3ccc(F)cc3)ncc2Cl)s1	.	.	/	.	32µM
O=C(O)c1ccc(NC2=C(n3nnc4ccccc43)C(=O)c3ccccc3C2=O)cc1	.	.	.	.	7.08µM
O=C(NCCNc1nccc(C(F)(F)F)n1)c1cccc(C(F)(F)F)c1	.	.	.	.	.
O=c1[nH]c(Nc2ccccc2Cl)cc2ccccc12	.	/	/	.	.
O=C(Nc1cc([N+](=O)[O-])ccc1O)c1ccc2c(c1)C(=O)N(Cc1ccco1)C2=O	.	.	.	.	79.4µM
COc1ccc(C2=Nn3c(nnc3-c3ccccc3Cl)SC2)cc1OC1CCCC1	.	/	/	.	7.08µM
COCCCNC(=O)C[C@H]1C[C@@]2(C(=O)OC)C(=C[C@H](C(C)C)O[C@@H]2C2CC2)N(CCc2ccc(OC)c(OC)c2)C1=O	/	/	/	.	/
Nc1ccc(N2CCCCC2)c2nonc12	50µM	.	.	-54	?
CCS(=O)(=O)c1cc([N+](=O)[O-])c(Sc2ccccc2NC(C)=O)s1	.	/	.	.	8.91µM
CCCC(=O)N(C)c1ccc(/C=C2\C=Cc3ccccc32)cc1	.	/	/	/	20µM
Cc1cccc(NC(=O)CN2c3ccccc3S(=O)(=O)c3ccccc32)c1C	.	/	/	.	.
CC(=O)Nc1ccc(SC[C@H](Cc2ccccc2)N2CC[C@@H](N)CCC2=O)cc1	.	/	/	/	.
NC(=N\N=Cc1ccco1)/C(N)=N/N=Cc1ccco1	?	/	/	.	79µM
CCOc1cc(/C=C2\C(=O)N(Cc3ccco3)C(C)=C2C(=O)OC)ccc1O	.	.	.	.	22µM
CN1[C@H](Cc2ccccc2)COc2cccc(F)c2S1(=O)=O	/	/	/	.	/
CCS(=O)(=O)c1ncc(Cl)c(C(=O)N2CCN(c3cccc(Cl)c3)CC2)n1	.	/	/	.	0.398µM
Cc1oc2c(C)c(O)ccc2c(=O)c1N1C(=O)c2ccccc2C1=O	.	.	.	.	.
COc1ccc(CCNC(=O)c2ccc(CN3CCC(Cc4ccccc4)CC3)cc2)cc1	.	.	.	.	.
CC(=O)c1cccc(NC(=O)Nc2nnc(N3CCCC3)s2)c1	.	/	/	.	.
Cc1oc(-c2ccccc2)nc1CS(=O)CC(=O)NC1CCCCCC1 (stereo unspecified)	.	.	/	.	32µM
SMILES	TrxR1 substrate	GALK inh	PKM2 activator	PI4K2A inh	TrxR1 inh
CCOC(=O)c1c(SCCN2CCCC2)n(-c2ccccc2)c(=S)n(-c2ccccc2)c1=O	.	/	/	.	31.6µM
Cc1nc2ccccc2n1CCC(=O)O	.	.	.	.	.
C/C=C(/C)C(=O)Nc1cccc(C2=NOC3(C2)C[C@H](C(N)=O)N(C(=O)Cc2ccc([N+](=O)[O-])cc2)C3)c1 (stereo partly specified)	.	.	.	.	.
CCS(=O)(=O)N1CC(=O)N(c2cc(C)cc(C)c2)C(C)(C(=O)NC2CCCCC2)C1 (stereo unspecified)	.	/	/	.	.
Cc1ccc(S(=O)(=O)CCC(=O)Oc2ccc3c(C)cc(=O)oc3c2)cc1	.	/	/	.	71µM
Cc1c(S(=O)(=O)c2ccccn2)c(N)n(Cc2ccccc2Cl)c1C	.	/	.	.	?
CC(=O)NC1=CC(=O)c2nonc2C1=O	7.1µM	/	/	/	?
Cc1c(F)cccc1NS(=O)(=O)c1ccc(OCCNS(C)(=O)=O)cc1	.	.	6.31µM	.	.
CCc1nc2ccccc2n1Cc1cc(=O)n2cc(C)ccc2n1	.	.	16µM	.	.
Cc1ccc(-c2ccc(=O)n(CCC(=O)NCCc3ccccc3)n2)cc1	.	/	/	.	.
Cc1cc(C)c(C(=O)N2CCCC(CNS(=O)(=O)c3cccs3)C2)o1 (stereo unspecified)	.	.	.	.	.
COCc1cc(=O)[nH]c(SCCS(=O)(=O)c2ccc(Cl)cc2Cl)n1	.	/	.	.	1.3µM
O=C1CC(SCc2nc3ccccc3[nH]2)C(=O)N1c1cccc(Cl)c1 (stereo unspecified)	.	.	.	.	.
Cc1cc(C)cc(N2C(=O)CC(Sc3ccccc3C(=O)O)C2=O)c1 (stereo unspecified)	.	.	.	.	.
CC(=O)c1ccc2noc(-c3ccc(C)cc3)c2c1	.	.	.	.	7.08µM
O=C(CCl)Nc1ccccc1Sc1ccc(Cl)cc1	.	.	.	.	8.91µM
Cc1c(S(=O)(=O)c2ccccn2)c(N)n(Cc2ccccc2)c1C	.	.	.	.	11.2µM
CCCCn1nnc(NC(=S)NC(=O)c2ccc(OCC)c([N+](=O)[O-])c2)n1	.	.	.	.	79.4µM
C/C=C\C=C/C(=O)Nc1cccc(C2=NOC3(C2)C[C@H](C(N)=O)N(C(=O)CC)C3)c1 (stereo partly specified)	.	.	13µM	.	14µM
Cc1nc(N2CCOCC2)c2c(C(=O)NCCc3ccccc3)c(C)oc2n1	.	/	/	.	.
Cc1nc2ccccc2n2c(O)c(CC(=O)O)cc12	.	.	.	.	35.5µM
COc1ccccc1C(=O)NCc1nnnn1-c1ccc(C)c(C)c1	.	/	/	.	.
CN(C)/C=C(\C(=O)c1ccc(F)cc1F)c1nnnn1-c1ccccc1	.	.	15.8µM	.	.
Cc1nc2scc(-c3ccccc3)c2c(=O)n1N	.	.	.	.	.
Cn1cc(-c2cccc3[nH]cc(-c4ccccc4)c23)c2ccccc21	/	/	/	.	/
COc1ccc(OC)c(CNC(=O)NCc2noc3ccc(C)cc23)c1	.	/	/	.	.
OCCCc1nc2n(n1)C(c1ccccc1)C=C(c1ccc(F)cc1)N2 (stereo unspecified)	.	.	.	-66	?
CCC(c1nnc(SCc2nc3ccccc3s2)n1Cc1ccccc1)N(C)C (stereo unspecified)	.	.	.	.	.
N/C(=N\OC(=O)c1cccc([N+](=O)[O-])c1)c1ccccn1	.	.	.	.	.
